# Experimental data from paper PMC9911399, “Two distinct binding modes provide the RNA-binding protein RbFox with extraordinary sequence specificity”.
# Positions count from the first letter of the chain named. Over roughly 16,000 sequences, “ka relative to ugcaugu” has its median near 0.096; the highest 2% begin near 0.35. The sample as a whole holds a higher share of the highest values than the screen did.
# T1: RBFOX1 RRM RbFoxmut (Fox-RRM*) (Homo sapiens, UniProt Q9NWB1 109-208, R118D;E147R;N151S;E152T)
# T1 sequence: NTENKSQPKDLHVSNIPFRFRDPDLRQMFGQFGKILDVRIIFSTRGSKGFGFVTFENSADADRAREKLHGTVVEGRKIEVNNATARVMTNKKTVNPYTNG
# B1: GCACGUU (DNA:RNA)
# RNA: GGGAGACCGGAAUUCAGAUUGUCCGCACGUUUUAAAUCCCGUCGUAGCCACCA
# DNA 1: CAATCTGAATTCCGGTCTCCC
# DNA 2: TGGTGGCTACGACGGGATT
# B2: GUUAAGG (DNA:RNA)
# RNA: B1 RNA with C26U, A27U, C28A, G29A, U30G, U31G
# DNA 1: CAATCTGAATTCCGGTCTCCC
# DNA 2: TGGTGGCTACGACGGGATT
# B3: UGUACAC (DNA:RNA)
# RNA: GGGAGACCGGAAUUCAGAUUGUCCUGUACACUUAAAUCCCGUCGUAGCCACCA
# DNA 1: CAATCTGAATTCCGGTCTCCC
# DNA 2: TGGTGGCTACGACGGGATT
# B4: GUCUCAC (DNA:RNA)
# RNA: B3 RNA with U25G, G26U, U27C, A28U
# DNA 1: CAATCTGAATTCCGGTCTCCC
# DNA 2: TGGTGGCTACGACGGGATT
# B5: GGGUCUA (DNA:RNA)
# RNA: B1 RNA with C26G, A27G, C28U, G29C, U31A
# DNA 1: CAATCTGAATTCCGGTCTCCC
# DNA 2: TGGTGGCTACGACGGGATT
# B6: UAACUCU (DNA:RNA)
# RNA: B1 RNA with G25U, C26A, G29U, U30C
# DNA 1: CAATCTGAATTCCGGTCTCCC
# DNA 2: TGGTGGCTACGACGGGATT
# B7: UCUGACU (DNA:RNA)
# RNA: B1 RNA with G25U, A27U, C28G, G29A, U30C
# DNA 1: CAATCTGAATTCCGGTCTCCC
# DNA 2: TGGTGGCTACGACGGGATT
# B8: AACCUGA (DNA:RNA)
# RNA: B1 RNA with G25A, C26A, A27C, G29U, U30G, U31A
# DNA 1: CAATCTGAATTCCGGTCTCCC
# DNA 2: TGGTGGCTACGACGGGATT
# B9: CAACUCG (DNA:RNA)
# RNA: B1 RNA with G25C, C26A, G29U, U30C, U31G
# DNA 1: CAATCTGAATTCCGGTCTCCC
# DNA 2: TGGTGGCTACGACGGGATT
# B10: UGUGUUC (DNA:RNA)
# RNA: B3 RNA with A28G, C29U, A30U
# DNA 1: CAATCTGAATTCCGGTCTCCC
# DNA 2: TGGTGGCTACGACGGGATT
# B11: CACUGAA (DNA:RNA)
# RNA: B1 RNA with G25C, C26A, A27C, C28U, U30A, U31A
# DNA 1: CAATCTGAATTCCGGTCTCCC
# DNA 2: TGGTGGCTACGACGGGATT
# B12: UUCCUUC (DNA:RNA)
# RNA: B1 RNA with G25U, C26U, A27C, G29U, U31C
# DNA 1: CAATCTGAATTCCGGTCTCCC
# DNA 2: TGGTGGCTACGACGGGATT
# B13: GUUAUGC (DNA:RNA)
# RNA: B3 RNA with U25G, G26U, C29U, A30G
# DNA 1: CAATCTGAATTCCGGTCTCCC
# DNA 2: TGGTGGCTACGACGGGATT
# B14: GUAUGCU (DNA:RNA)
# RNA: B1 RNA with C26U, C28U, U30C
# DNA 1: CAATCTGAATTCCGGTCTCCC
# DNA 2: TGGTGGCTACGACGGGATT
# B15: UUAUGCU (DNA:RNA)
# RNA: B1 RNA with G25U, C26U, C28U, U30C
# DNA 1: CAATCTGAATTCCGGTCTCCC
# DNA 2: TGGTGGCTACGACGGGATT
# B16: CGUAUGC (DNA:RNA)
# RNA: B3 RNA with U25C, C29U, A30G
# DNA 1: CAATCTGAATTCCGGTCTCCC
# DNA 2: TGGTGGCTACGACGGGATT
# B17: GGAUGCU (DNA:RNA)
# RNA: B1 RNA with C26G, C28U, U30C
# DNA 1: CAATCTGAATTCCGGTCTCCC
# DNA 2: TGGTGGCTACGACGGGATT
# B18: GGUAUGC (DNA:RNA)
# RNA: B3 RNA with U25G, C29U, A30G
# DNA 1: CAATCTGAATTCCGGTCTCCC
# DNA 2: TGGTGGCTACGACGGGATT
# B19: GAGCUUG (DNA:RNA)
# RNA: B1 RNA with C26A, A27G, G29U, U31G
# DNA 1: CAATCTGAATTCCGGTCTCCC
# DNA 2: TGGTGGCTACGACGGGATT
# B20: UGUGGCA (DNA:RNA)
# RNA: B3 RNA with A28G, C29G, A30C, C31A
# DNA 1: CAATCTGAATTCCGGTCTCCC
# DNA 2: TGGTGGCTACGACGGGATT
# B21: CUAUUUC (DNA:RNA)
# RNA: B1 RNA with G25C, C26U, C28U, G29U, U31C
# DNA 1: CAATCTGAATTCCGGTCTCCC
# DNA 2: TGGTGGCTACGACGGGATT
# B22: AGUCAAC (DNA:RNA)
# RNA: B3 RNA with U25A, A28C, C29A
# DNA 1: CAATCTGAATTCCGGTCTCCC
# DNA 2: TGGTGGCTACGACGGGATT
# B23: AAUGCAG (DNA:RNA)
# RNA: B3 RNA with U25A, G26A, A28G, C31G
# DNA 1: CAATCTGAATTCCGGTCTCCC
# DNA 2: TGGTGGCTACGACGGGATT
# B24: UUGCGUC (DNA:RNA)
# RNA: B1 RNA with G25U, C26U, A27G, U31C
# DNA 1: CAATCTGAATTCCGGTCTCCC
# DNA 2: TGGTGGCTACGACGGGATT
# B25: GUUCAUC (DNA:RNA)
# RNA: B1 RNA with C26U, A27U, G29A, U31C
# DNA 1: CAATCTGAATTCCGGTCTCCC
# DNA 2: TGGTGGCTACGACGGGATT
# B26: UCUUGCA (DNA:RNA)
# RNA: B1 RNA with G25U, A27U, C28U, U30C, U31A
# DNA 1: CAATCTGAATTCCGGTCTCCC
# DNA 2: TGGTGGCTACGACGGGATT
# B27: UUGCAUG (DNA:RNA)
# RNA: B1 RNA with G25U, C26U, A27G, G29A, U31G
# DNA 1: CAATCTGAATTCCGGTCTCCC
# DNA 2: TGGTGGCTACGACGGGATT
# B28: UUGCAUC (DNA:RNA)
# RNA: B1 RNA with G25U, C26U, A27G, G29A, U31C
# DNA 1: CAATCTGAATTCCGGTCTCCC
# DNA 2: TGGTGGCTACGACGGGATT
# B29: UUGCAGA (DNA:RNA)
# RNA: B1 RNA with G25U, C26U, A27G, G29A, U30G, U31A
# DNA 1: CAATCTGAATTCCGGTCTCCC
# DNA 2: TGGTGGCTACGACGGGATT
# B30: GCGUGCA (DNA:RNA)
# RNA: B1 RNA with A27G, C28U, U30C, U31A
# DNA 1: CAATCTGAATTCCGGTCTCCC
# DNA 2: TGGTGGCTACGACGGGATT
# B31: UUGCAUA (DNA:RNA)
# RNA: B1 RNA with G25U, C26U, A27G, G29A, U31A
# DNA 1: CAATCTGAATTCCGGTCTCCC
# DNA 2: TGGTGGCTACGACGGGATT
# B32: GUGCAUC (DNA:RNA)
# RNA: B1 RNA with C26U, A27G, G29A, U31C
# DNA 1: CAATCTGAATTCCGGTCTCCC
# DNA 2: TGGTGGCTACGACGGGATT
# B33: GUGCAUG (DNA:RNA)
# RNA: B1 RNA with C26U, A27G, G29A, U31G
# DNA 1: CAATCTGAATTCCGGTCTCCC
# DNA 2: TGGTGGCTACGACGGGATT
# B34: GUGCAUA (DNA:RNA)
# RNA: B1 RNA with C26U, A27G, G29A, U31A
# DNA 1: CAATCTGAATTCCGGTCTCCC
# DNA 2: TGGTGGCTACGACGGGATT
# B35: GUGCAGA (DNA:RNA)
# RNA: B1 RNA with C26U, A27G, G29A, U30G, U31A
# DNA 1: CAATCTGAATTCCGGTCTCCC
# DNA 2: TGGTGGCTACGACGGGATT
# Target: T1, RBFOX1 RRM RbFoxmut (Fox-RRM*)
# Assay: EMSA; HiTS-Eq, 1 nM pool, 10 min; buffer printed only for the single-RNA assays: 10 mM Tris pH 7.5, 150 mM NaCl, 3.4 mM EDTA, 0.001% NP-40, 30 C
# Settings: tags: His6 N-terminal (pET28a); label: 5' 32P
# Outline: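 Purified RbFox RRM, wild type or mutant, was incubated for 10 min in 50 µL with 1 nM of a 5′-radiolabelled RNA pool carrying 7 randomized nucleotides, whose flanks were annealed to DNA oligonucleotides, over a series of increasing protein concentrations. Unbound RNA was resolved on 8% native PAGE, cut out, reverse-transcribed, barcoded by PCR and sequenced on an Illumina HiSeq 2500. Relative association constants were derived from changes in read counts for each RNA species versus the control reaction and normalised to the cognate motif.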
row,Binder,binding signal
1,B1,0.318 KA relative to UGCAUGU
2,B2,0.0786 KA relative to UGCAUGU
3,B3,0.0562 KA relative to UGCAUGU
4,B4,0.0695 KA relative to UGCAUGU
5,B5,0.1 KA relative to UGCAUGU
6,B6,0.0488 KA relative to UGCAUGU
7,B7,0.0694 KA relative to UGCAUGU
8,B8,0.0413 KA relative to UGCAUGU
9,B9,0.142 KA relative to UGCAUGU
10,B10,0.108 KA relative to UGCAUGU
11,B11,0.0869 KA relative to UGCAUGU
12,B12,0.0735 KA relative to UGCAUGU
13,B13,0.21 KA relative to UGCAUGU
14,B14,0.402 KA relative to UGCAUGU
15,B15,0.13 KA relative to UGCAUGU
16,B16,0.325 KA relative to UGCAUGU
17,B17,0.142 KA relative to UGCAUGU
18,B18,0.398 KA relative to UGCAUGU

row,Binder,binding signal
1,B19,0.253 KA relative to UGCAUGU
2,B20,0.136 KA relative to UGCAUGU
3,B21,0.0582 KA relative to UGCAUGU
4,B22,0.0571 KA relative to UGCAUGU
5,B23,0.103 KA relative to UGCAUGU
6,B24,0.126 KA relative to UGCAUGU
7,B25,0.0631 KA relative to UGCAUGU
8,B26,0.205 KA relative to UGCAUGU
9,B27,0.909 KA relative to UGCAUGU
10,B28,0.432 KA relative to UGCAUGU
11,B29,0.108 KA relative to UGCAUGU
12,B30,0.225 KA relative to UGCAUGU
13,B31,0.23 KA relative to UGCAUGU
14,B32,0.566 KA relative to UGCAUGU
15,B33,1.39 KA relative to UGCAUGU
16,B34,0.153 KA relative to UGCAUGU
17,B35,0.12 KA relative to UGCAUGU
